Reference: PubChem BioAssay AID774 (SRMLSC, 2007)
About 15 (0.02%) of roughly 65,000 compounds were called active.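 The calls were made as follows: active = single-dose screening hits from any of four coupled enzyme assays that gave an IC50 when retested across doses; inconclusive = no clear call, values can overlap the other calls; inactive = the rest.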 A selection follows. Non-standard residues stand in square brackets, D forms with d. Residues, ends and D or L forms follow the SMILES beside them. ξ: configuration not given here. ξV = CC(C)C(N)C(=O)O

Test: inhibitors of PK/LDH coupling enzymes, profiling panel, artefact control, biochemical, MLSMR library (AID 774);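 also: the DPM-DC format reads NADH fluorescence rather than 340 nm absorbance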
Conditions: coupled PK/LDH NADH assays, four targets; at 10 µM; active compounds read high
For C/C(=C\c1ccco1)C1Nc2cccc3cccc(c23)N1, the inhibition was 10% (inactive).
In the case of Cc1cc(NC(=O)Nc2ccccc2)n(-c2ccccc2)n1, the inhibition is reported as 1% (inactive).
With COc1ccc(Br)cc1/C=N/n1c(C)nnc1C the inhibition was 6% (inactive).
For O=C(Nc1ccccc1N1CCN(C(=O)c2ccccc2)CC1)c1ccc2c(c1)OCO2, the inhibition was 4% (inactive).
For C=CCNc1nc(C)nc(OC)n1, the inhibition was 3% (inactive).
With CCCCC(CC)C(=O)Nc1ccc(Cl)cn1 (centres undefined) the inhibition was 5% (inactive).
For CC(=O)c1c(N2CCOCC2)nc(=S)n(-c2cc(C)ccc2C)c1C, the inhibition was 5% (inactive).
With CC(C)CCn1c(CN(C)Cc2ccccc2)nc2c1c(=O)n(C)c(=O)n2C the inhibition was 8% (inactive).
With COC(=O)c1ccc(C2CC(=O)Nc3cc(OC)c(OC)cc32)cc1 (centres undefined) the inhibition was 9% (inactive).
With CCOc1ccccc1NC(=O)C1CCC(CNc2c(N3CCOCC3)c(=O)c2=O)CC1 (centres undefined) the inhibition was 7% (inactive).
In the case of O=C(CSc1ncccn1)NCCc1ccccc1, the inhibition is reported as 5% (inactive).
For COc1ccc(OC)c(NC(=O)CN2CCN(C(=O)c3ccco3)CC2)c1, the inhibition was 3% (inactive).
For Cc1cccc(C)c1NC(=O)CCCSc1nnc(-c2ccco2)n1-c1ccccc1, the inhibition was 3% (inactive).
With CCOC(=O)c1c(C(C#N)C#N)cc(C)nc1C the inhibition was 7% (inactive).
In the case of Cc1cc(C)c(C(=O)CN2C(=O)CCC2=O)cc1C, the inhibition is reported as 5% (inactive).
In the case of Oc1c(C(c2ccco2)N2CCC3(CC2)OCCO3)sc2ncnn12 (centres undefined), the inhibition is reported as 3% (inactive).
With CCOC(=O)c1cc2cc(-c3c(C(=O)OCC)oc4cc(O)cc(O)c4c3=O)ccc2o1 the inhibition was 3% (inactive).
For O=C(NC1=NCCS1)c1ccc(Cl)s1, the inhibition was 10% (inactive).
For c1ccc(-c2noc(-c3cccs3)n2)nc1, the inhibition was 3% (inactive).
In the case of CCCOC(=O)Nc1sc2c(c1C(=O)OCC)CCC2, the inhibition is reported as 5% (inactive).
In the case of O.O.O.O=S(=O)([O-])OC[C@H]1O[C@@H](O[C@]2(COS(=O)(=O)[O-])O[C@H](OS(=O)(=O)[O-])[C@@H](OS(=O)(=O)[O-])[C@@H]2OS(=O)(=O)[O-])[C@H](OS(=O)(=O)[O-])[C@@H](OS(=O)(=O)[O-])[C@@H]1OS(=O)(=O)[O-].[Al], the inhibition is reported as 1% (inactive).
With CC(=O)c1c(C)n([O-])c2ccccc2[n+]1=O the inhibition was 5% (inactive).
With Cc1ccc2[nH]c3c(c2c1)CN(C(=O)CN1CCN(c2ccccc2)CC1)CC3 the inhibition was 3% (inactive).
For CCn1c(SCC(=O)NCc2ccco2)nnc1-c1ccc(N)cc1, the inhibition was 3% (inactive).
For COc1ccc2c3c(c(=O)oc2c1OCC(=O)C(C)(C)C)CCCC3, the inhibition was 4% (inactive).
With O=C(O)c1ccc(F)c(S(=O)(=O)Nc2ccccc2)c1 the inhibition was 6% (inactive).
In the case of CC1CN(Cc2nc3c(c(=O)n(C)c(=O)n3C)n2Cc2cccc(Cl)c2)CC(C)O1 (centres undefined), the inhibition is reported as 5% (inactive).
With CC(=O)NC(C(=O)NCC(N)=O)C(C)C (centres undefined) (Ac-[ξV]-Gly-NH2) the inhibition was 4% (inactive).
With Cn1c(-c2ccc(C(=O)c3ccccc3)s2)nc2ccccc21 the inhibition was 6% (inactive).
For O=C(Oc1ccc2c(c1)CCC2)N1CCOCC1, the inhibition was 3% (inactive).
With O=P(c1ccc2c(c1)OCCO2)(N1CCOCC1)N1CCOCC1 the inhibition was 0% (inactive).
With CCOc1ccc(OCC)c(NC(=O)C(NS(=O)(=O)c2ccc3c(c2)oc(=O)n3C)C(C)C)c1 (centres undefined) the inhibition was 7% (inactive).
In the case of O=C(O)CN1C(=O)CC(Cc2ccccc2)C1=O (centres undefined), the inhibition is reported as 1% (inactive).
For CCCc1cc(=O)oc2c(C)c(O)c(CN3CCCCC3)cc12, the inhibition was 1% (inactive).
For CO/N=C(\C(=O)N[C@@H]1C(=O)N2C(C(=O)O)=C(COC(C)=O)CS[C@H]12)c1csc(N)n1 (stereo in doubt), the inhibition was 0% (inactive).
In the case of Cc1noc(C)c1S(=O)(=O)N(CC(=O)NCc1ccc(Cl)cc1)c1ccc2c(c1)OCO2, the inhibition is reported as 9% (inactive).
With C=CCNC(=O)CCCC(=O)NCC=C the inhibition was 5% (inactive).
In the case of CCCn1c(SCC(=O)Nc2cccc(C(=O)OCC)c2)nnc1-c1ccoc1C, the inhibition is reported as 7% (inactive).
In the case of C=CCOc1nc2c(c(=O)n(C)c(=O)n2C)n1Cc1ccc(Cl)cc1Cl, the inhibition is reported as 8% (inactive).
For Fc1ccc2nc(Nc3nc4c(s3)CCCC4)sc2c1, the inhibition was 3% (inactive).
For C=CCNC(=O)C1CC=CCC1C(=O)O (centres undefined), the inhibition was 4% (inactive).
With CCO/C([O-])=N/c1c[n+](N2CCOCC2)no1 the inhibition was 1% (inactive).
For COC(=O)Cc1csc(Nc2c(C)n(C)n(-c3ccccc3)c2=O)n1, the inhibition was 8% (inactive).
With COc1ccccc1C1/C(=C(/O)c2ccc(C)cc2)C(=O)C(=O)N1Cc1ccco1 (centres undefined) the inhibition was 10% (inactive).
For C=CCc1cccc2cc(C(=O)OCC)c(=O)oc12, the inhibition was 6% (inactive).
For Cn1c(=O)c2c(nc(OCc3cccnc3)n2Cc2ccccc2)n(C)c1=O, the inhibition was 3% (inactive).
In the case of CCOc1ccc(OCC)c(NC(=O)CN(C)S(=O)(=O)c2cccc3nsnc23)c1, the inhibition is reported as 4% (inactive).
For O=C(OCC(O)C(O)COC(=O)c1ccccc1)c1ccccc1 (centres undefined), the inhibition was 5% (inactive).
For c1ccc2c(CNn3cnnc3)cccc2c1, the inhibition was 3% (inactive).
